# Data taken from the supplement of paper PMC4466140.
# How the values were obtained:
# Assay in all cases: SPOT peptide array binding signal intensity (averaged, normalized) (arbitrary units (background-subtracted, floor 0; scale differs between SH3 domains)); higher = stronger binding of the SH3 domain to the peptide
# AgAbp1 = target: AgAbp1
# Outline: (§1)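 E. coli BL21(DE3) was used to express GST-fused SH3 domains from four yeast species, which were then purified on glutathione Sepharose. These were incubated at 10 μg/ml in TBS-based blocking buffer overnight at 4°C on cellulose membranes carrying synthetic 15-mer peptides, in which cysteines were replaced by serines. Binding signal is the replicate average of normalized, background-subtracted spot intensity, in arbitrary units that differ between domains.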
# AgBbc1 = target: AgBbc1
# Outline: as §1
# AgBem1-D1 = target: AgBem1-D1
# Outline: as §1
# AgBzz1-D1 = target: AgBzz1-D1
# Outline: as §1
# AgBzz1-D2 = target: AgBzz1-D2
# Outline: as §1
# AgCyk3 = target: AgCyk3
# Outline: as §1
# AgFus1 = target: AgFus1
# Outline: as §1
# AgHof1 = target: AgHof1
# Outline: as §1
# AgHse1 = target: AgHse1
# Outline: as §1
# AgLsb1 = target: AgLsb1
# Outline: as §1
# AgLsb4 = target: AgLsb4
# Outline: as §1
# AgMyo5 = target: AgMyo5
# Outline: as §1
# AgNbp2 = target: AgNbp2
# Outline: as §1
# AgRvs167 = target: AgRvs167
# Outline: as §1
# AgSho1 = target: AgSho1
# Outline: as §1
# AgSla1-D1-D2 = target: AgSla1-D1-D2
# Outline: as §1
# AgSla1-D3 = target: AgSla1-D3
# Outline: as §1
# CaAbp1-D1 = target: CaAbp1-D1
# Outline: as §1
# CaAbp1-D2 = target: CaAbp1-D2
# Outline: as §1
# CaBbc1 = target: CaBbc1
# Outline: as §1
# CaBem1-D1 = target: CaBem1-D1
# Outline: as §1
# CaBzz1-D1 = target: CaBzz1-D1
# Outline: as §1
# CaBzz1-D2 = target: CaBzz1-D2
# Outline: as §1
# CaCyk3 = target: CaCyk3
# Outline: as §1
# CaFus1 = target: CaFus1
# Outline: as §1
# CaHof1 = target: CaHof1
# Outline: as §1
# CaHse1 = target: CaHse1
# Outline: as §1
# CaLsb1 = target: CaLsb1
# Outline: as §1
# CaLsb4 = target: CaLsb4
# Outline: as §1
# CaMyo5 = target: CaMyo5
# Outline: as §1
# CaNbp2 = target: CaNbp2
# Outline: as §1
# CaRvs167 = target: CaRvs167
# Outline: as §1
# CaRvs167-3 = target: CaRvs167-3
# Outline: as §1
# CaSho1 = target: CaSho1
# Outline: as §1
# CaSla1-D1-D2 = target: CaSla1-D1-D2
# Outline: as §1
# CaSla1-D3 = target: CaSla1-D3
# Outline: as §1
# ScAbp1 = target: ScAbp1
# Outline: as §1
# ScBbc1 = target: ScBbc1
# Outline: as §1
# ScBem1-D1 = target: ScBem1-D1
# Outline: as §1
# ScBzz1-D1 = target: ScBzz1-D1
# Outline: as §1
# ScBzz1-D2 = target: ScBzz1-D2
# Outline: as §1
# ScCyk3 = target: ScCyk3
# Outline: as §1
# ScFus1 = target: ScFus1
# Outline: as §1
# ScHof1 = target: ScHof1
# Outline: as §1
# ScHse1 = target: ScHse1
# Outline: as §1
# ScLsb1 = target: ScLsb1
# Outline: as §1
# ScLsb2 = target: ScLsb2
# Outline: as §1
# ScLsb3 = target: ScLsb3
# Outline: as §1
# ScLsb4 = target: ScLsb4
# Outline: as §1
# ScMyo3 = target: ScMyo3
# Outline: as §1
# ScMyo5 = target: ScMyo5
# Outline: as §1
# ScNbp2 = target: ScNbp2
# Outline: as §1
# ScPex13 = target: ScPex13
# Outline: as §1
# ScRvs167 = target: ScRvs167
# Outline: as §1
# ScSho1 = target: ScSho1
# Outline: as §1
# ScSla1-D1-D2 = target: ScSla1-D1-D2
# Outline: as §1
# ScSla1-D3 = target: ScSla1-D3
# Outline: as §1
# SpAbp1-D1 = target: SpAbp1-D1
# Outline: as §1
# SpBbc1 = target: SpBbc1
# Outline: as §1
# SpBzz1-D1 = target: SpBzz1-D1
# Outline: as §1
# SpBzz1-D2 = target: SpBzz1-D2
# Outline: as §1
# SpCyk3 = target: SpCyk3
# Outline: as §1
# SpHof1 = target: SpHof1
# Outline: as §1
# SpHof1-2 = target: SpHof1-2
# Outline: as §1
# SpHof1-3 = target: SpHof1-3
# Outline: as §1
# SpHse1 = target: SpHse1
# Outline: as §1
# SpLsb1 = target: SpLsb1
# Outline: as §1
# SpLsb4 = target: SpLsb4
# Outline: as §1
# SpMyo1 = target: SpMyo1
# Outline: as §1
# SpNbp2 = target: SpNbp2
# Outline: as §1
# SpPex13 = target: SpPex13
# Outline: as §1
# SpRvs167 = target: SpRvs167
# Outline: as §1
# SpSla1-D1-D2 = target: SpSla1-D1-D2
# Outline: as §1
# SpSla1-D3 = target: SpSla1-D3
# Outline: as §1
binder,measurement,setting,value
PSRRDSLSIPRAVDA,SPOT peptide array binding signal intensity,AgAbp1,≤ 0
same,SPOT peptide array binding signal intensity,AgBbc1,41.5
same,SPOT peptide array binding signal intensity,AgBem1-D1,56
same,SPOT peptide array binding signal intensity,AgBzz1-D1,17
same,SPOT peptide array binding signal intensity,AgBzz1-D2,30
same,SPOT peptide array binding signal intensity,AgCyk3,≤ 0
same,SPOT peptide array binding signal intensity,AgFus1,5
same,SPOT peptide array binding signal intensity,AgHof1,10
same,SPOT peptide array binding signal intensity,AgHse1,14.5
same,SPOT peptide array binding signal intensity,AgLsb1,13.5
same,SPOT peptide array binding signal intensity,AgLsb4,2.5
same,SPOT peptide array binding signal intensity,AgMyo5,≤ 0
same,SPOT peptide array binding signal intensity,AgNbp2,6
same,SPOT peptide array binding signal intensity,AgRvs167,1.67
same,SPOT peptide array binding signal intensity,AgSho1,≤ 0
same,SPOT peptide array binding signal intensity,AgSla1-D1-D2,0.5
same,SPOT peptide array binding signal intensity,AgSla1-D3,0.5
same,SPOT peptide array binding signal intensity,CaAbp1-D1,≤ 0
same,SPOT peptide array binding signal intensity,CaAbp1-D2,25
same,SPOT peptide array binding signal intensity,CaBbc1,354
same,SPOT peptide array binding signal intensity,CaBem1-D1,4
same,SPOT peptide array binding signal intensity,CaBzz1-D1,123
same,SPOT peptide array binding signal intensity,CaBzz1-D2,93
same,SPOT peptide array binding signal intensity,CaCyk3,3
same,SPOT peptide array binding signal intensity,CaFus1,65
same,SPOT peptide array binding signal intensity,CaHof1,1
same,SPOT peptide array binding signal intensity,CaHse1,≤ 0
same,SPOT peptide array binding signal intensity,CaLsb1,≤ 0
same,SPOT peptide array binding signal intensity,CaLsb4,≤ 0
same,SPOT peptide array binding signal intensity,CaMyo5,1.5
same,SPOT peptide array binding signal intensity,CaNbp2,28.5
same,SPOT peptide array binding signal intensity,CaRvs167,0.5
same,SPOT peptide array binding signal intensity,CaRvs167-3,1
same,SPOT peptide array binding signal intensity,CaSho1,8
same,SPOT peptide array binding signal intensity,CaSla1-D1-D2,≤ 0
same,SPOT peptide array binding signal intensity,CaSla1-D3,1.25
same,SPOT peptide array binding signal intensity,ScAbp1,≤ 0
same,SPOT peptide array binding signal intensity,ScBbc1,8.5
same,SPOT peptide array binding signal intensity,ScBem1-D1,57
same,SPOT peptide array binding signal intensity,ScBzz1-D1,22
same,SPOT peptide array binding signal intensity,ScBzz1-D2,19
same,SPOT peptide array binding signal intensity,ScCyk3,2
same,SPOT peptide array binding signal intensity,ScFus1,≤ 0
same,SPOT peptide array binding signal intensity,ScHof1,≤ 0
same,SPOT peptide array binding signal intensity,ScHse1,≤ 0
same,SPOT peptide array binding signal intensity,ScLsb1,≤ 0
same,SPOT peptide array binding signal intensity,ScLsb2,3.5
same,SPOT peptide array binding signal intensity,ScLsb3,4
same,SPOT peptide array binding signal intensity,ScLsb4,11.5
same,SPOT peptide array binding signal intensity,ScMyo3,0.5
same,SPOT peptide array binding signal intensity,ScMyo5,4.5
same,SPOT peptide array binding signal intensity,ScNbp2,1
same,SPOT peptide array binding signal intensity,ScPex13,1
same,SPOT peptide array binding signal intensity,ScRvs167,≤ 0
same,SPOT peptide array binding signal intensity,ScSho1,14
same,SPOT peptide array binding signal intensity,ScSla1-D1-D2,≤ 0
same,SPOT peptide array binding signal intensity,ScSla1-D3,22.2
same,SPOT peptide array binding signal intensity,SpAbp1-D1,8
same,SPOT peptide array binding signal intensity,SpBbc1,3
same,SPOT peptide array binding signal intensity,SpBzz1-D1,116
same,SPOT peptide array binding signal intensity,SpBzz1-D2,1.5
same,SPOT peptide array binding signal intensity,SpCyk3,3.5
same,SPOT peptide array binding signal intensity,SpHof1,1.25
same,SPOT peptide array binding signal intensity,SpHof1-2,0.5
same,SPOT peptide array binding signal intensity,SpHof1-3,1
same,SPOT peptide array binding signal intensity,SpHse1,21.2
same,SPOT peptide array binding signal intensity,SpLsb1,≤ 0
same,SPOT peptide array binding signal intensity,SpLsb4,≤ 0
same,SPOT peptide array binding signal intensity,SpMyo1,≤ 0
same,SPOT peptide array binding signal intensity,SpNbp2,≤ 0
same,SPOT peptide array binding signal intensity,SpPex13,≤ 0
same,SPOT peptide array binding signal intensity,SpRvs167,1.33
same,SPOT peptide array binding signal intensity,SpSla1-D1-D2,2
same,SPOT peptide array binding signal intensity,SpSla1-D3,1
